DAX1 inh-1: DAX1 (NR0B1) inhibitors on StAR promoter, primary screen, cell-based, luminescence, SF-1 (NR5A1), full-length DAX-1; HEK293T StAR-luciferase reporter, SF-1/DAX-1 repression relief; inhibition, % at 6.8 µM; 370,000 tested, 1.1% active;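 active = inhibition above the mean over all tested compounds plus 3 SD, cut at about 3.6% in these data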;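 note: higher inhibition means more luminescence from relief of DAX-1 repression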
hcDAF12 agonist: H. contortus DAF-12 nuclear receptor activators, primary screen, cell-based, luminescence, HEK293, lit1-tk-luc reporter; HEK293 hcDAF-12 lit1-tk-luc reporter; 0% DMSO, 100% Δ7-dafachronic acid; activation, % at 6.8 µM; 370,000 tested, 1.4% active; AID 652067, 2013;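 active = activation above the mean of all tested compounds plus 3 SD, cut at about 5.5% in these data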
ssDAF12 agonist: S. stercoralis DAF-12 nuclear receptor activators, primary screen, cell-based, luminescence, HEK293, GRIP1 co-expression, lit1-tk-luc; HEK293 ssDAF-12/GRIP1 lit1-tk-luc reporter; % of 3 µM dafachronic acid response; activation, % at 6.8 µM; 370,000 tested, 1% active; Nuclear hormone receptor DAF-12 (Strongyloides stercoralis); AID 652126, 2013;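 active = activation above the mean over all tested compounds plus 3 SD, cut at about 0.9% in these data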
DAX1 inh-2: DAX1 (NR0B1) inhibitors, primary screen, cell-based, HEK293, Gal4-DAX1, luciferase luminescence. 340,000 tested, 0.99% active. inhibition, % at 6.75 µM. Nuclear receptor subfamily 0 group B member 1 (Homo sapiens), P51843. HEK293 Gal4-DAX1 luciferase reporter;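 active = inhibition above the mean over all tested compounds plus 3 SD, cut at about 4.2% in these data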;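 note: inhibition shows as a rise in luminescence from relieved DAX1 repression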
Target sequence (P51843 207-470 limits assumed): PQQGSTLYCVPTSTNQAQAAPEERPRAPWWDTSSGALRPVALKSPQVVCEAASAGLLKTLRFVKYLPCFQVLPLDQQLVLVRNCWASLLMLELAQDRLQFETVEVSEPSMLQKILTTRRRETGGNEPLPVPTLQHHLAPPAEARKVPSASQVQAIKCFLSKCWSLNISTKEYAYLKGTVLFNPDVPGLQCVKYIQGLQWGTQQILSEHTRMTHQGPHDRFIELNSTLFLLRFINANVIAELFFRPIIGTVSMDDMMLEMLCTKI
hgDAF12 agonist: H. glycines DAF-12 receptor agonists, primary screen, cell-based, luminescence, HEK293, GAL4 fusion, UAS-luciferase; Nuclear hormone receptor DAF-12 (Heterodera glycines), GAL4 fusion; HEK293 GAL4-hgDAF12 UAS-luciferase reporter, agonist luminescence; normalized to butyrate control; activation, % at 6.8 µM; 370,000 tested, 1.8% active; AID 687014, 2013;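 active = activation above a cutoff set at the mean of all screened compounds plus 3 SD, cut at about 10% in these data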
Numbers stand for hits; i = inactive; nt = no result given. A selection: hits, their analogues and other compounds. The true share with any hit is near 4.1%.

SMILES	DAX1 inh-1	hcDAF12 agonist	ssDAF12 agonist	DAX1 inh-2	hgDAF12 agonist
CC(C)CC(=O)N1CCN(C(=O)c2ccco2)CC1	i	5.7	i	i	i
N=C1SC(CC(=O)Nc2ccccc2[N+](=O)[O-])C(=O)N1c1ccccc1 (centres undefined)	i	i	1.6	i	i
Cc1nc(SCC(=O)NC(=O)NCCC(C)C)c2c(-c3cccs3)csc2n1	i	i	2.1	i	i
CCCCCCC/C=C(\C)[C@@H](O)[C@@H](C)C(=O)N1CCC[C@@H]1C(=O)O[C@H](C(=O)O[C@@H](C)C(=O)O)[C@@H](C)CC	nt	i	i	nt	i
Cc1c(C)c2ccc(OCC(=O)Nc3cccnc3)c(C)c2oc1=O	3.7	i	i	i	i
Cc1ccc2nc(-c3ccco3)c(Cc3ccsc3)n2c1	i	i	i	nt	i
C[C@H](O)[C@@H]1CN2CCc3ccc(-c4ccc5c(c4)OCO5)cc3[C@@H]2C[C@@H]1N(C)CC1CCCCC1	i	i	i	nt	i
Nc1[nH]c(C(=O)c2ccccc2)c(-c2ccc(Cl)c(F)c2)c1C(=O)c1c[nH]c2ccccc12	i	i	i	nt	i
CCC(=O)NCCc1nc2cc(NC(=O)c3ccccc3OC)ccc2n1C	i	i	i	i	i
COCCCN1C(=O)[C@H](CC(=O)NCc2cccc(C(F)(F)F)c2)[C@]2(C(=O)OC)CCCCC=C12	i	i	i	nt	i
O=[N+]([O-])c1cc(-c2cnc3ccccc3n2)ccc1Oc1ccc(Cl)cc1	i	i	1.1	i	i
COc1ccc(C(=O)O/N=C(\N)c2cccc(C)c2)cc1OC	i	i	i	i	i
CCCCNC(=O)c1cc2c(=O)n3cccc(C)c3nc2s1	i	i	i	i	i
COCCCNC(=O)C[C@H]1C[C@@]2(C(=O)OC)C(=C[C@H](COCc3ccccc3)O[C@@H]2C)N(Cc2ccco2)C1=O	i	i	i	nt	i
Cc1cc(C(=O)N/N=C/c2cn(C)nc2C)c2ccccc2n1	i	i	i	i	i
COc1ccc(CCNC(=O)CN(c2ccc(OC)cc2)S(C)(=O)=O)cc1	i	i	i	6.4	i
COc1cc(-c2csc(C)n2)ccc1O	i	i	i	4.3	i
Cc1nc(SCC(=O)c2cc3ccccc3oc2=O)c(C#N)c(C)c1C(=O)Nc1ccccc1	i	i	1.1	nt	i
O=C(CSc1nnc(COc2ccccc2)n1-c1ccc(Cl)cc1)Nc1ccc(OCc2ccccc2)cc1	i	i	i	nt	i
O=C(NNC(=O)c1cc2ccccc2o1)c1ccc(Cl)cc1	i	i	i	i	i
CC(C)C[C@H]1CN([C@@H](Cc2ccccc2)CN2CCC[C@H]2CN2C(=O)C(=O)NC[C@@H]2Cc2ccccc2)C(=O)C(=O)N1CC1CCCCCC1	i	i	i	nt	i
COC(=O)[C@]12C[C@H](CC(=O)NCCC(C)C)C(=O)N(CCc3ccc(OC)c(OC)c3)C1=C[C@H](COCc1ccccc1)O[C@@H]2C	i	i	i	nt	i
N#Cc1ccc(/C=C2\CC3(OC(=O)C4CCCC4)CCCN2C3)cc1 (centres undefined)	i	i	i	nt	i
O=C(NCc1cccnc1)c1ccc(NC(=O)c2ccco2)cc1	i	i	i	i	i
Cc1ccc(Cc2nc(-c3cccnc3)no2)cc1	i	i	i	i	i
SMILES	DAX1 inh-1	hcDAF12 agonist	ssDAF12 agonist	DAX1 inh-2	hgDAF12 agonist
O=C(CSc1ccsc1[N+](=O)[O-])NCc1ccccc1	i	6.5	0.9	i	i
COc1ccc(-c2nc3ccc(N4CCN(C)CC4)cc3c(=O)[nH]2)cc1	i	i	i	5.0	i
Cc1cc2nc(/C=C/c3nc4cc(C)c(C)cc4[nH]3)[nH]c2cc1C	i	i	i	i	i
Cc1ccc2c(c1C)NC(=O)C21N2CCCC2C(C(=O)c2ccc3ccccc3c2)C12C(=O)Nc1ccccc12 (centres undefined)	i	i	1.1	i	i
O=C(Nc1ccc2c(c1)OCCO2)c1cnc2n(c1=O)CCS2	3.7	i	i	i	i
O=C(C(=O)N1CCc2ccccc2C1)c1cn(CC(=O)N2CCOCC2)c2ccccc12	i	i	1.8	i	i
Cn1c(Nc2ccccc2)nc2ccccc21	i	i	i	i	i
CCc1ccc(N2CC34C=CC(O3)C(C(=O)OC)C4C2=O)cc1 (centres undefined)	i	i	i	4.4	i
CC(=O)c1ccc(Nc2cc(C)nc3c(C)cccc23)cc1	i	i	i	i	11
CCOC(=O)[C@]12CCCC3=C1N(CCC3)C(=O)[C@@H](CC(=O)NCc1cccc3ccccc13)C2	i	i	i	nt	i
O=C(NCC(c1ccco1)N1CCCC1)c1ccccc1Sc1ccc(C(F)(F)F)cc1[N+](=O)[O-] (centres undefined)	i	i	1.1	i	i
CCOc1ccc(OCC)c(NC(=O)CSc2nnnn2CC)c1	i	i	i	4.3	i
O=C(C(=O)N1CCOCC1)c1cn(CC(=O)N2CCc3ccccc3C2)c2ccccc12	i	i	i	i	i
CCc1ccc2nc(NC(=O)c3cc(C)on3)sc2c1	i	i	i	i	12
Cc1ccc2[nH]c(O)c(N=O)c2c1	i	i	i	4.9	i
CCCNC(=O)C(Cc1ccccc1)NS(=O)(=O)c1cccc2nsnc12 (centres undefined)	i	i	i	i	i
O=C(O)C1C2C=CC(C2)C1C(=O)NCc1ccco1 (centres undefined)	i	i	i	i	i
CC(=O)Nc1nc(-c2ccc3c(c2)OCO3)cs1	i	i	i	i	12
COC(=O)c1sc(NC(=O)CSc2nnc(Cn3nnc4ccccc43)n2C)nc1C	i	i	1.1	i	i
Fc1ccc2[nH]c3c(Cl)ncnc3c2c1	i	i	1.0	i	i
O=C(CCc1ccccc1)N[C@H]1[C@@H](O)CCC[C@]12C(=O)N(Cc1ccccc1)c1ccccc12	i	i	i	nt	i
O=C(Nc1ccccc1)C1CCCCC1	i	i	i	i	i
Oc1ccc(C2CNCc3sccc32)cc1O (centres undefined)	i	i	1.0	i	i
CCOC(=O)Nc1nnc(-c2ccccc2OC)s1	i	5.8	i	i	i
CC1Cn2c(COc3ccccc3)nnc2S1 (centres undefined)	i	i	i	i	i
COc1cccc(/C=C2\CCC(C3CCCC3)C2=O)c1OC (centres undefined)	i	i	i	i	12.5
COc1ccc(Nc2nc(C)c3ccccc3n2)cc1	i	6.5	1.1	i	i
Cc1ncoc1C(=O)Nc1ncc([N+](=O)[O-])s1	i	i	i	i	12
CC1(C)C=C2C(N(Cc3ccc4c(c3)OCO4)C(=N)N2C(=O)OCc2ccccc2)n2c(=O)n(-c3ccccc3)c(=O)n21 (centres undefined)	nt	i	i	nt	i
Cn1c(=O)oc2cc(S(=O)(=O)N3CCN(CCO)CC3)ccc21	i	i	i	nt	i

Bioassay records deposited in PubChem BioAssay by The Scripps Research Institute Molecular Screening Center.
